In PubChem BioAssay (NCATS):
Results filed as inconclusive are left out. Where a call stands in place of a potency, no number is given. Activity calls are given as the source filed them. Unless noted, calls come from the whole dose curve; as a rule, active = well fitted curve in the direction sought with a large enough effect; inconclusive = small, poorly fitted or top-dose-only effect, or another doubt; inactive = no such curve, though single readings can be large; an effect the other way counts as inactive or inconclusive.

How the values were obtained:
[1] = molecular target: Ferritin light chain (Equus caballus) (UniProt P02791); test: qHTS Validation Assay for Identification of Novel General Anesthetics (AID 2323); note: series mostly up to about 77 µM
Sequence of Ferritin light chain (Equus caballus) (P02791 2-175 limits assumed): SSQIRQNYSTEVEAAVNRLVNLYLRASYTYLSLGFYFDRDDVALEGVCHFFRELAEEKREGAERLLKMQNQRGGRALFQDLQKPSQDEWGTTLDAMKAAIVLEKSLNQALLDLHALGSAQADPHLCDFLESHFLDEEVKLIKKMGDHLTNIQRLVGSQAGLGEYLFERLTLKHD
Summary of the method: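 Apoferritin from horse spleen (10 uM) was mixed with 1-aminoanthracene at 50% saturation in PBS, then compounds were added. After 10 min at room temperature, fluorescence was read (ex 380 nm, em 535 nm) and normalized to free-probe and complex controls.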

[2] = molecular target: ATP-dependent DNA helicase Q1 (Homo sapiens) (UniProt P46063); test: qHTS Validation Assay for Inhibitors of RecQ-Like Dna Helicase 1 (RECQ1) (AID 2353)
Sequence of ATP-dependent DNA helicase Q1 (Homo sapiens) (P46063 whole entry, looked up): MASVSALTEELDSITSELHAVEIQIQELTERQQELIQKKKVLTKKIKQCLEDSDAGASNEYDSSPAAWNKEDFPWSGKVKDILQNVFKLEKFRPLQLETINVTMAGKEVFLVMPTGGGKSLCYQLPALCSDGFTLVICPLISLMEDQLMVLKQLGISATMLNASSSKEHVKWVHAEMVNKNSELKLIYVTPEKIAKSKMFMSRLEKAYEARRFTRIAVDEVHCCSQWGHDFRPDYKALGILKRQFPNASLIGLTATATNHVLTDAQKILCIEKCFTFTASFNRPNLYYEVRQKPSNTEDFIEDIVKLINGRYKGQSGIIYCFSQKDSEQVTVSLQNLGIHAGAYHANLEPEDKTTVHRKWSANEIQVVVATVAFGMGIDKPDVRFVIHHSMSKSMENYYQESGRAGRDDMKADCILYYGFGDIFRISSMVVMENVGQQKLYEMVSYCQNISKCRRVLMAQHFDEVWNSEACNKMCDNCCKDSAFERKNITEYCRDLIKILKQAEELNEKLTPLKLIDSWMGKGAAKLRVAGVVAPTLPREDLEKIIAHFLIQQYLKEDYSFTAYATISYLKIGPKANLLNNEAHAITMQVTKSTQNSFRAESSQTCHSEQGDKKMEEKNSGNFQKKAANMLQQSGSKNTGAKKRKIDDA
Summary of the method: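 50 nM RECQ1T1 preincubated 15 min with compound in Tris pH 8.0 buffer with MgCl2, DTT, Tween-20 and 2.5 ug/ml poly(dI-dC); started with 200 nM TAMRA/BHQ-2 forked duplex and 2 mM ATP. Unwinding read as fluorescence (525/598 nm), two reads 2 h apart.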

[3] = Cytometric Cell-Based qHTS for Inhibitors of the mTORC1 Signaling Pathway in MEF (Tsc2-/-, p53-/-) Cells (AID 2660);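 note: Tsc2 and p53 null MEFs carrying empty vector with compound for 24 h; percent of cells above a phospho-rpS6 to PI ratio cutoff in each well; series mostly up to about 38 µM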
Summary of the method: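 Readout: Alexa-488 phospho-rpS6 (Ser235/236) intensity divided by PI intensity, thresholded against 7.5 nM rapamycin wells and reported as % positive cells. PI cell count served as the viability measure. Compound exposure was 24 hrs at 37 degree Celsius.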

[4] = High Content Imaging Cell-Based qHTS for Inhibitors of the mTORC1 Signaling Pathway in MEF (Tsc2-/-, p53-/-) Cells (AID 2666);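 note: percent of cells scored positive for phospho-rpS6 Ser235/236 immunostaining by imaging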
Summary of the method: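 Cells were plated, dosed with compound after 24 hrs, and incubated another 24 hrs at 37 degree Celsius. Fixed cells were immunostained for phospho-rpS6 Ser235/236 and counterstained, and the normalized signal was scored as % active cells against rapamycin and DMSO controls.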

[5] = High Content Imaging Cell-Based qHTS for Inhibitors of the mTORC1 Signaling Pathway in MEF Cells (AID 2667); note: potency is the fitted concentration of half-maximal effect
Summary of the method: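 Immunofluorescence for rpS6 phosphorylation in MEFs of Tsc2-/-, p53-/- background rescued with WT Tsc2. Compound exposure lasted 24 hrs. Inhibition was scored against rapamycin-treated control wells.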

[6] = Cytometry Cell-Based qHTS for Inhibitors of the mTORC1 Signaling Pathway in MEF cells (AID 2668); note: potency is the fitted concentration of half-maximal effect
Summary of the method: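 Pathway inhibition in WT Tsc2-rescued Tsc2-/-, p53-/- MEFs is measured as the Alexa-488 phospho-rpS6 to propidium iodide intensity ratio after 24 hrs of compound at 37 degree Celsius. PI-stained cell number gives viability.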

[7] = Validation screen for inhibitors of Lassa infection (AID 463096; calls by dose curve; note: potency is the fitted concentration of half-maximal effect)
[8] = Validation screen for small molecules that induce DNA re-replication in MCF 10A normal breast cells (AID 463097); note: nearly all actives have a fitted effect of over 60% in size; note: potency is the fitted concentration of half-maximal effect
Summary of the method: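 DNA re-replication was detected as a rise in nuclei with elevated Hoechst fluorescence after a 48 hr compound exposure of MCF 10A cells at 37 C.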

[9] = molecular target: Ubiquitin carboxyl-terminal hydrolase 2 (Homo sapiens) (UniProt O75604); test: qHTS Validation Assay for Inhibitors of Ubiquitin-specific Protease USP2a Using CHOP2 as the Reporter (AID 463106)
Sequence of Ubiquitin carboxyl-terminal hydrolase 2 (Homo sapiens) (O75604 whole entry, looked up): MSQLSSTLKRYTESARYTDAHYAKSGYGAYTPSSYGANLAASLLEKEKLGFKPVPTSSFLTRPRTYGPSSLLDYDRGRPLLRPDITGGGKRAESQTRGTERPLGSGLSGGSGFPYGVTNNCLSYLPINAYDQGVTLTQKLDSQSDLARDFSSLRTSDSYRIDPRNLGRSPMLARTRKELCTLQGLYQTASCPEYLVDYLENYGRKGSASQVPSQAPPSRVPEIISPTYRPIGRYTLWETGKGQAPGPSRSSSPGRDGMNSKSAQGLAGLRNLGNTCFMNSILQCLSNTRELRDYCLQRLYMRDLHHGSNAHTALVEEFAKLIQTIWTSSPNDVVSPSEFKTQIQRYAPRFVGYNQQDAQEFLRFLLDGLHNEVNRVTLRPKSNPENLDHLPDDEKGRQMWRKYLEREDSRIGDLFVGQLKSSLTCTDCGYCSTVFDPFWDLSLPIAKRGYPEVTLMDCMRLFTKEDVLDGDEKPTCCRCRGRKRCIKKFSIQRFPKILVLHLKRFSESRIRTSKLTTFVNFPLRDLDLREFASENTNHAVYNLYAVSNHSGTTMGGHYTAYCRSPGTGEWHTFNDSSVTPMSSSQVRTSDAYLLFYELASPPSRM
Summary of the method: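 10nM USP2 core + cpd, 30min RT; add 25nM Ub-CHOP2/25nM substrate; 60min RT; FI 485/531nm. Buffer Tris pH 8.0, CaCl2, BME, CHAPS. Norm. to NEM = 100% inhibition; time-zero read flags fluorescent artifacts.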

[10] = molecular target: DNA polymerase III PolC-type (Bacillus subtilis (strain 168)) (UniProt P13267); test: qHTS Validation Assay for the Inhibitors of DNA Replication in Gram-Positive Bacteria (AID 485295);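 note: reconstituted holoenzyme with PolC plus beta clamp SSB and primase; PicoGreen fluorescence of double-stranded DNA made on primed circular M13 template; series mostly up to about 57 µM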
Summary of the method: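 Primed replication of single-stranded M13Gori by a four-protein B. subtilis holoenzyme is measured at room temperature. Double-stranded product is quantified by PicoGreen fluorescence after an EDTA stop; inhibition is scaled between DMSO and EDTA controls.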

[11] = molecular target: Tumor susceptibility gene 101 protein (Homo sapiens) (UniProt Q99816); test: qHTS Validation Assay for Iinhibitors of HIV-1 Budding by Blocking the Interaction of PTAP/TSG101 (AID 485342; calls by dose curve)
Sequence of Tumor susceptibility gene 101 protein (Homo sapiens) (Q99816 whole entry, looked up, the tested form may be a part): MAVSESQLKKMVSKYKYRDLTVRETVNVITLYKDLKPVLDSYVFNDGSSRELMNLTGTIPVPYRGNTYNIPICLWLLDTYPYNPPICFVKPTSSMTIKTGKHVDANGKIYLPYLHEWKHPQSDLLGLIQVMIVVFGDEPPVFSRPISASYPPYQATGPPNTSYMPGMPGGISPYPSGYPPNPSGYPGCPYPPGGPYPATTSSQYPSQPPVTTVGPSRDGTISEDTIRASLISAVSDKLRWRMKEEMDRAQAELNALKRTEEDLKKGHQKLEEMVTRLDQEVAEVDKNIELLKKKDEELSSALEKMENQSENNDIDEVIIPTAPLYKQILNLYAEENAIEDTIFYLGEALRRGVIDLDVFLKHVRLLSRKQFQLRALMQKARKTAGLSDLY
Summary of the method: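 Fluorescence anisotropy measured PTAP-Tsg101 interaction. Final concentrations were 10 uM protein domain and 50 nM labeled peptide, equilibrated 20 min at room temperature.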

[12] = qHTS Validation Assay to Find Inhibitors of Chronic Active B-Cell Receptor Signaling (AID 485345; active = well fitted curve in the direction sought with a large enough effect in the main read-out, with a control signal flat, not every such curve was filed as active)
Summary of the method: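 Read-out: ratio of filter-corrected green (IkappaBalpha fusion) to red (native) luciferase signal in doxycycline-induced TMD8 cells after 4 h at 37C. Titration spanned 46 uM–3 nM; Data were normalised to basal cells and 10 uM MG-132 wells.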

[13] = molecular target: Beta-2 adrenergic receptor (Homo sapiens) (UniProt P07550); test: qHTS validation assay of beta-arrestin-biased ligands of beta2-adrenergic receptor (AID 485366)
Sequence of Beta-2 adrenergic receptor (Homo sapiens) (P07550 whole entry, looked up): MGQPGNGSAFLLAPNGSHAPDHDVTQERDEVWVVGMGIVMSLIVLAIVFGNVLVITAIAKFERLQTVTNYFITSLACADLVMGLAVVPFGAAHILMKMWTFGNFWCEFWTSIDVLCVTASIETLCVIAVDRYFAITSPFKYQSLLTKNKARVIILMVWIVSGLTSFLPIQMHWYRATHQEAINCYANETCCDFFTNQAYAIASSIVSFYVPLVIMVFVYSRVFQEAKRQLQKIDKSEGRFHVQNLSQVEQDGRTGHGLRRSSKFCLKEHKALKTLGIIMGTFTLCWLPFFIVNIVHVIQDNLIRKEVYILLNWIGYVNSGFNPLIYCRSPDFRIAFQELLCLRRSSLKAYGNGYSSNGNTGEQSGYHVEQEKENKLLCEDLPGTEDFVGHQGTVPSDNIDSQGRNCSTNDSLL
Summary of the method: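 Tango cells (recombinant beta2-AR with recombinant beta-arrestin; recruitment releases tTA driving luciferase) were treated with compounds titrated up to 46 microM for 18 hr at 37 degrees C. Luminescence gave %Activity, and concentration-response curves were curve-classified.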

[14] = molecular target: ATP-dependent 6-phosphofructokinase (Trypanosoma brucei brucei) (UniProt O15648); test: qHTS Validation Assay to Find Inhibitors of T. brucei phosphofructokinase (AID 485368)
Sequence of ATP-dependent 6-phosphofructokinase (Trypanosoma brucei brucei) (O15648 whole entry, looked up): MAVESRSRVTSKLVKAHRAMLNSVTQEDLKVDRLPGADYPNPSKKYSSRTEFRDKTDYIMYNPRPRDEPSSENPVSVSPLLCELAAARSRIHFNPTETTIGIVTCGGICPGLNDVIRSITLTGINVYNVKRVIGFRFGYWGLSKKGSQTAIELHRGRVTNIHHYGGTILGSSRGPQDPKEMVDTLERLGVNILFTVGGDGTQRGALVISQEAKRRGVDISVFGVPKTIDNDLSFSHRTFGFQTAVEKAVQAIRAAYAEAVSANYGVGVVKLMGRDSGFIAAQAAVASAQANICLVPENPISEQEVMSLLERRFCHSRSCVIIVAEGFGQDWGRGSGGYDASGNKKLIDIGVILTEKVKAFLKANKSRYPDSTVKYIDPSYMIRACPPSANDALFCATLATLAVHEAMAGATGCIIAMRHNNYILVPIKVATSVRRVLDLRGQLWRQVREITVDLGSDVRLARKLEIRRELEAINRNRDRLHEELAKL
Summary of the method: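 Compounds (up to 57 uM, titration series) were pinned into substrate buffer, then 1.25 nM PFK added; after 45 min at room temperature, ADP product was quantified by ADP-Glo luminescence and concentration-response curves fitted.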

[15] = Quantitative high throughput screen for delayed death inhibitors of the malarial parasite plastid, 96 hour incubation (AID 488745); note: nearly all actives have a fitted effect of over 70% in size; note: potency is the fitted concentration of half-maximal effect
Summary of the method: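 P. falciparum carrying an integrated firefly luciferase reporter, grown in erythrocytes (2% hematocrit, 0.1% parasitemia final) in RPMI 1640/0.5% Albumax, was exposed to compound for 96 h (two generations) at 37 C, 5% CO2. Luminescence decrease indicated growth inhibition.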

[16] = Quantitative high throughput screen for delayed death inhibitors of the malarial parasite plastid, 48 hour incubation (AID 488752); note: nearly all actives have a fitted effect of over 65% in size; note: potency is the fitted concentration of half-maximal effect
Summary of the method: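 Erythrocytes infected with P. falciparum carrying an integrated firefly luciferase reporter (2% hematocrit, 0.1% parasitemia final) were exposed to compounds in RPMI 1640/0.5% Albumax for 48 h at 37 C, 5% CO2. Growth inhibition was scored as reduced luminescence.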

[17] = molecular target: Thioredoxin reductase 1, cytoplasmic (Rattus norvegicus) (UniProt O89049); test: qHTS Assay for Substrates of Mammalian Selenoprotein Thioredoxin Reductase 1 (TrxR1) (AID 488772);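 note: NADPH fluorescence in the first read after selenite addition and not the 8 min delta; series mostly up to about 57 µM; a drop in NADPH fluorescence below the no-compound background marks a TrxR1 substrate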
Sequence of Thioredoxin reductase 1, cytoplasmic (Rattus norvegicus) (O89049 whole entry, looked up): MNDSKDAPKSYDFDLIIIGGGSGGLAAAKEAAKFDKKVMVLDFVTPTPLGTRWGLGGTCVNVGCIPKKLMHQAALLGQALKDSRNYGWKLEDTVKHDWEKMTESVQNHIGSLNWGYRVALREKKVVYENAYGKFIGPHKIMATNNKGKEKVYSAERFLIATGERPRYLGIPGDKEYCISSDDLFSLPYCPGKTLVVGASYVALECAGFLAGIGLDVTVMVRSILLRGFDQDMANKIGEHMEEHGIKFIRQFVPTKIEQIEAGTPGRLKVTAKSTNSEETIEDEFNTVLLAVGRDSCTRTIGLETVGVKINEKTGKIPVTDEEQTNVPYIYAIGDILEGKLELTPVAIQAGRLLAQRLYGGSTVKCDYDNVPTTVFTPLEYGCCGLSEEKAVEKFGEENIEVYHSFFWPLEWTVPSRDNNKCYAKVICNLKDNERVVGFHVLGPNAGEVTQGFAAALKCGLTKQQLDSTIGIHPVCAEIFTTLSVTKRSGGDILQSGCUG
Summary of the method: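 Quantitative HTS in Tris-HCl buffer at pH 7.5 with EDTA and Tween-20, using rat TrxR1, 400 uM NADPH and 400 uM selenite (final). A fall in initial NADPH fluorescence relative to background marked substrate behaviour.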

[18] = molecular target: Flap endonuclease 1 (Homo sapiens) (UniProt P39748); test: qHTS Validation Assay for the Inhibitors of Human Flap endonuclease 1 (FEN1) (AID 488816); note: potency is the fitted concentration of half-maximal effect
Sequence of Flap endonuclease 1 (Homo sapiens) (P39748 whole entry, looked up): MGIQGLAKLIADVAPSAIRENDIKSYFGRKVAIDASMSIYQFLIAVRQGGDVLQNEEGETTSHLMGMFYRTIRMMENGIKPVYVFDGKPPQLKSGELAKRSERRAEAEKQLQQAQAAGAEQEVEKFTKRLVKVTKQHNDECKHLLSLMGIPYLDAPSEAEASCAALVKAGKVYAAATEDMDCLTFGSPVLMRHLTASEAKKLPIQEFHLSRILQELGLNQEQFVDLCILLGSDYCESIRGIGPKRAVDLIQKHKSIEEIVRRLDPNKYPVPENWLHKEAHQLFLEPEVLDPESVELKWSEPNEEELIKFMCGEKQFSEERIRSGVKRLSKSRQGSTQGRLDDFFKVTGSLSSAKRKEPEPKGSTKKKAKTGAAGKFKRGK
Summary of the method: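 Readings taken at 0 and 15 min after starting the reaction with 50 nM (final) substrate supplied the signal. Compounds had first sat with 10 nM FEN1 reagent for 15 min at room temperature. Values come from Hill-equation concentration-response fits.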

[19] = molecular target: RecQ-like DNA helicase BLM (Homo sapiens) (UniProt P54132); test: qHTS Validation Assay for Inhibitors of Bloom's syndrome helicase (BLM) (AID 2364)
Sequence of RecQ-like DNA helicase BLM (Homo sapiens) (P54132 whole entry, looked up): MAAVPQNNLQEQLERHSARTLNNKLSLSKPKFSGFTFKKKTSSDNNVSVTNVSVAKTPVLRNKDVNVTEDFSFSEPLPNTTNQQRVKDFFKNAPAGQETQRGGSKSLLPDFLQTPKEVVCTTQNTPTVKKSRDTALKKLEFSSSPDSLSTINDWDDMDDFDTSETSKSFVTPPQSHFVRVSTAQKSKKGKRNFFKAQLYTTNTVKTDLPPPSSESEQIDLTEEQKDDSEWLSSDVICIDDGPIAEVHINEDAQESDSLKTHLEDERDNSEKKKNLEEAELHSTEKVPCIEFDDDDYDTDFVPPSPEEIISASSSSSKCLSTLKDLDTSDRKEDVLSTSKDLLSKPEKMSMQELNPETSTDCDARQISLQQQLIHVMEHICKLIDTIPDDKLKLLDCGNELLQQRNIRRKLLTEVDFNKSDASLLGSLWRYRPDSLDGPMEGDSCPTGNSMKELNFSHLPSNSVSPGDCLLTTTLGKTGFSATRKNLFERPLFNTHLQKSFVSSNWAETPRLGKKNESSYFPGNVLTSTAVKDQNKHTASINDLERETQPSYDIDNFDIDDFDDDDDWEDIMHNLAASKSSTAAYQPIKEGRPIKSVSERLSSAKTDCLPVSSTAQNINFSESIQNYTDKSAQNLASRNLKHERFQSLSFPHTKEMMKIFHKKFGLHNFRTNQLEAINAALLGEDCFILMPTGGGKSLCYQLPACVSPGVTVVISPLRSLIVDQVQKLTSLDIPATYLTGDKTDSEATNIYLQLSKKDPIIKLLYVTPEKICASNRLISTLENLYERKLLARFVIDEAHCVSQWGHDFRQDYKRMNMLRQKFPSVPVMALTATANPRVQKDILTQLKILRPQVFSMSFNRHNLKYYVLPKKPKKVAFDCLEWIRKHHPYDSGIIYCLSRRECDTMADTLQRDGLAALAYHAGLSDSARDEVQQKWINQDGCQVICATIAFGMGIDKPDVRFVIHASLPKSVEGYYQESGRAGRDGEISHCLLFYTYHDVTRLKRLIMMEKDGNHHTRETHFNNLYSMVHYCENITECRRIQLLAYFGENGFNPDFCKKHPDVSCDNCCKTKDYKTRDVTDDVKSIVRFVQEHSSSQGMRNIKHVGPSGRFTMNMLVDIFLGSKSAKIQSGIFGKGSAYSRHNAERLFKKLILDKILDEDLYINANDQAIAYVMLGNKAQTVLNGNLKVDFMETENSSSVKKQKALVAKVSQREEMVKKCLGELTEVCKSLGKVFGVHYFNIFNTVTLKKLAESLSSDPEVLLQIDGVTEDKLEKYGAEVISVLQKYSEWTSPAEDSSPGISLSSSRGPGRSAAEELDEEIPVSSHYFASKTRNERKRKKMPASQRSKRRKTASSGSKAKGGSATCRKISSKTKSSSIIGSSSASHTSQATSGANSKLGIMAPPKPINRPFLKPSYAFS
Summary of the method: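 Forked 20-bp duplex substrate (200 nM, TAMRA/BHQ-2) plus 2 mM ATP added after 15 min compound preincubation with 50 nM enzyme, pH 8.0, poly(dI-dC) 2.5 ug/ml. Strand separation followed by fluorescence (525/598 nm) over 2 h, normalized to enzyme-free and DMSO controls.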

[20] = molecular target: Thioredoxin reductase 1, cytoplasmic (Rattus norvegicus) (UniProt O89049); test: qHTS Assay for Inhibitors of Mammalian Selenoprotein Thioredoxin Reductase 1 (TrxR1) (AID 488773); conditions: Potency: inhibition; note: nearly all actives have a fitted effect of over 40% in size; note: potency is the fitted concentration of half-maximal effect
Summary of the method: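 Steps: enzyme (90 nM) plus NADPH (400 uM final), 5 min at ~22 deg C; compound added, 15 min; selenite (400 uM final) added; fluorescence followed for 8 min. Concentration-response curves derived from the normalized delta values.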

| Structure (SMILES) | outcome [1] | outcome [2] | outcome [3] | Potency [4] | Potency [5] | Potency [6] | Potency [7] | Potency [8] | Potency [9] | Potency [10] | outcome [11] | outcome [12] | outcome [13] | Potency [14] | Potency [15] | Potency [16] | outcome [17] | Potency [18] | Potency [19] | Potency [20] |
| --- | --- | --- | --- | --- | --- | --- | --- | --- | --- | --- | --- | --- | --- | --- | --- | --- | --- | --- | --- | --- |
| CNCC(O)c1ccc(O)cc1 (stereo not drawn) | inactive | inactive | inactive | inactive | inactive | inactive | inactive | inactive | inactive | inactive | inactive | inactive | inactive | inactive | inactive | inactive | inactive | inactive |  |  |
| O=c1[nH]c2ccccc2n1CCCN1CCC(n2c(=O)[nH]c3cc(Cl)ccc32)CC1 | inactive | inactive | inactive | inactive | inactive |  | inactive |  | inactive | inactive | inactive |  | inactive |  | 1.17 µM (active) | 10.4 µM (active) | inactive |  | inactive | inactive |
| NCC(O)c1ccc(O)cc1 (stereo not drawn) | inactive | inactive | inactive | inactive | inactive | inactive | inactive | inactive | inactive | inactive | inactive | inactive | inactive |  | inactive | inactive | inactive | inactive | inactive | inactive |
| CC(=O)[C@H]1CC[C@H]2[C@@H]3CC[C@H]4C[C@H](O)CC[C@]4(C)[C@H]3C(=O)C[C@]12C | inactive | inactive | inactive | inactive | inactive | inactive | inactive | inactive | inactive | inactive | inactive | inactive | inactive | inactive | inactive | inactive | inactive | inactive | inactive | inactive |
| Cc1cccc(C)c1NC1=NCCCS1 | inactive | inactive | inactive | inactive | inactive | inactive | inactive | inactive | inactive | inactive | inactive | inactive | inactive | inactive |  | inactive | inactive |  |  | inactive |
| O=C1NCN(c2ccccc2)C12CCN(CC1COc3ccccc3O1)CC2 (stereo not drawn) | inactive | inactive | inactive | inactive | inactive | inactive | inactive | inactive | inactive | inactive | inactive | inactive | inactive | inactive | inactive | inactive | inactive | inactive |  | inactive |
| Nc1ccncc1 | inactive | inactive | inactive | inactive | inactive | inactive | inactive | inactive | inactive | inactive | inactive | inactive | inactive |  | inactive | inactive | inactive | inactive | inactive | inactive |
| Fc1ccc(C(OCCN2CCN(CCCc3ccccc3)CC2)c2ccc(F)cc2)cc1 |  | inactive |  |  |  | 18.5 µM (active) |  | 12.6 µM (active) | inactive | inactive | inactive |  | inactive | inactive | inactive |  | inactive | inactive |  | inactive |
| NCC1(CC(=O)O)CCCCC1 | inactive | inactive | inactive | inactive | inactive | inactive | inactive | inactive |  | inactive | inactive | inactive | inactive |  | inactive | inactive | inactive | inactive |  | inactive |
| c1ccc(C2CC2)c(OCC2=NCCN2)c1 | inactive | inactive | inactive | inactive | inactive | inactive | inactive | inactive | inactive | inactive | inactive | inactive | inactive | inactive | inactive | inactive | inactive | inactive | inactive | inactive |
| Clc1cccc(N2CCNCC2)c1 | inactive | inactive |  |  |  |  | inactive | inactive |  |  |  |  |  |  |  | inactive |  |  |  |  |
| C=C(C)[C@H]1Cc2c(ccc3c2O[C@@H]2COc4cc(OC)c(OC)cc4[C@@H]2C3=O)O1 |  | inactive | inactive | inactive | 0.0465 µM (active) | 0.0585 µM (active) | 5.62 µM (active) | 1.41 µM (active) | inactive | inactive | inactive |  | inactive |  |  | inactive | inactive | inactive |  | inactive |
| COc1ccc(Cc2nccc3cc(OC)c(OC)cc23)cc1OC | inactive | inactive |  |  |  |  | inactive | inactive |  |  |  |  |  |  | inactive | inactive |  | inactive |  |  |
| O=c1[nH]c2ccccc2n1C1CCN(CCCC(c2ccc(F)cc2)c2ccc(F)cc2)CC1 |  | inactive |  |  | 16.5 µM (active) |  |  |  | inactive |  | inactive |  | inactive | inactive | 10.4 µM (active) |  | inactive | inactive |  | inactive |
| CCC1(C2=NCCN2)Cc2ccccc2O1 (stereo not drawn) | inactive | inactive | inactive | inactive | inactive | inactive | inactive | inactive | inactive | inactive | inactive | inactive | inactive | inactive | inactive | inactive | inactive | inactive | inactive | inactive |
| N#CC(C#N)=Cc1ccc(O)c(O)c1 | inactive | inactive | inactive | inactive | inactive | inactive | inactive | inactive | inactive | inactive | inactive | inactive | inactive |  |  | inactive | inactive | 18.9 µM (active) |  | 16.8 µM (active) |
| CCCN1CCC[C@@H]2Cc3nc(N)ncc3C[C@H]21 | inactive | inactive | inactive | inactive | inactive | inactive | inactive | inactive | inactive | inactive | inactive | inactive | inactive | inactive | inactive | inactive | inactive | inactive | inactive | inactive |
| NN=C(N)N | inactive | inactive | inactive | inactive | inactive | inactive | inactive | inactive | inactive | inactive | inactive | inactive | inactive | inactive | inactive | inactive | inactive | inactive |  | inactive |
| CCCC(C)(COC(N)=O)COC(=O)NC(C)C (stereo not drawn) | inactive | inactive | inactive | inactive | inactive | inactive | inactive | inactive | inactive | inactive | inactive | inactive | inactive |  | inactive | inactive | inactive | inactive | inactive | inactive |
